Test results: PubChem BioAssay (NCATS)
Calls of active or inactive are those of the source. A call without a number means that no potency is given here. Calls come from the whole dose curve; as a rule, active = well fitted inhibition curve with a large enough effect; inconclusive = small, poorly fitted or top-dose-only effect; inactive = no such curve, though single readings can be large or run the other way.

Experiment: qHTS assay for measurement of the activity of small molecule inhibitors on Zika virus induced Caspase-3 activity in human astrocytoma cells (AID 1224859)
Conditions: SNB-19 ZIKV-induced caspase-3/7, luminescence, 6 h; series mostly up to 45.7 µM
How it was run: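 A cell-based luminescent caspase-3/7 assay used SNB-19 cells infected with ZIKV (2 FFU/cell) for 6 h following 1 h compound pretreatment.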

| Compound | Potency |
| --- | --- |
| COc1cc2c(Oc3ccc(NC(=O)C4(C(=O)Nc5ccc(F)cc5)CC4)cc3F)ccnc2cc1OCCCN1CCOCC1 | inactive |
| COc1cc2ncnc(Nc3ccc(F)c(Cl)c3)c2cc1NC(=O)C=CCN1CCCCC1 | inactive |
| CC1(C)CCC(c2ccc(Cl)cc2)=C(CN2CCN(c3ccc(C(=O)NS(=O)(=O)c4ccc(N[C@H](CCN5CCOCC5)CSc5ccccc5)c(S(=O)(=O)C(F)(F)F)c4)cc3)CC2)C1 | inactive |
| C[C@]1(CO)CN(c2cc(C(=O)Nc3ccc4c(c3)-c3c(c(C(N)=O)nn3-c3ccc(F)cc3)CC4)c(Cl)cn2)C[C@@]1(C)CO | inactive |
| CCS(=O)(=O)c1cccc(-c2cc(C(=O)NC3CCN(C)CC3)c(C)c3[nH]c4ncc(C)cc4c23)c1 | inactive |
| O=C(O)CCCc1c[nH]c2ccccc12 | inactive |
| CCn1cc(-c2ccnc3[nH]c(-c4cccc(CN(C)C)c4)cc23)c(-c2ccc(NC(=O)N(C)C)cc2)n1 | inactive |
| Cn1c(=O)n(-c2ccc(C(C)(C)C#N)cc2)c2c3cc(-c4cnc5ccccc5c4)ccc3ncc21 | inactive |
| CN1CCC(CNc2ccc3ncc(-c4cccc(OC(F)(F)F)c4)n3n2)CC1 | inactive |
| Nc1nccc(Oc2ccc(NC(=O)c3c[nH]cc(-c4ccc(F)cc4)c3=O)cc2F)c1Cl | inactive |
| Cc1cc(Nc2cc(N3CCN(C)CC3)nc(Sc3ccc(NC(=O)C4CC4)cc3)n2)n[nH]1 | inactive |
| CNC(=O)c1ccc(N2C(=S)N(c3cnc(C#N)c(C(F)(F)F)c3)C(=O)C23CCC3)cc1F | inactive |
| C[C@]12CC[C@H](O)CC1=CCC1C2CC[C@]2(C)C(n3cnc4ccccc43)=CCC12 (some centres undefined) | inactive |
| Cn1cc(-c2ccncc2)c(-c2ccc(OCc3ccc4ccccc4n3)cc2)n1 | inactive |
| O=C(O)C1(Cc2cccc(Nc3nccs3)n2)CCC(Oc2cccc(Cl)c2F)CC1 (centres undefined) | inactive |
| C=CC(=O)Nc1cccc(Oc2nc(Nc3ccc(N4CCN(C)CC4)cc3OC)ncc2Cl)c1 | inactive |
| COC(=O)C[C@](O)(CCCC(C)(C)O)C(=O)O[C@@H]1C(OC)=C[C@]23CCCN2CCc2cc4c(cc2[C@H]13)OCO4 | inactive |
| CCOc1cc2ncc(C#N)c(Nc3ccc(F)c(Cl)c3)c2cc1NC(=O)C=CCN(C)C | inactive |
| Cc1[nH]c2ccccc2c1CCNCc1ccc(C=CC(=O)NO)cc1 | inactive |
| CC(C)(C)c1cnc(CSc2cnc(NC(=O)C3CCNCC3)s2)o1 | inactive |
| CCN1CCN(CC(=O)Nc2ccc(-c3cccc4c(=O)cc(N5CCOCC5)oc34)c3sc4ccccc4c23)CC1 | inactive |
| CC(=O)SC[C@@H](C)C(=O)N1CCC[C@H]1C(=O)N[C@@H](Cc1ccccc1)C(=O)O | inactive |
| COc1cccc2c(NCc3ccccc3)nc(-n3c(N)nc4ccccc43)nc12 | inactive |
| CCN1CCN(Cc2ccc(-c3cc4c(N[C@H](C)c5ccccc5)ncnc4[nH]3)cc2)CC1 | inactive |
| CCC[C@H](NC(=O)C(C#N)=Cc1cccc(Br)n1)c1ccccc1 | inactive |
| O=C(C=Cc1c(C(=O)O)[nH]c2cc(Cl)cc(Cl)c12)Nc1ccccc1 | inactive |
| COc1ccc(OC)c(-c2nnc3ccc(-c4ccc(OC)c(O[C@@H]5CCOC5)c4)nn23)c1 | inactive |
| c1nc2nc(Nc3ccc(N4CCOCC4)cc3)nc(NC3CCCCC3)c2[nH]1 | inactive |
| Cc1ccc(NC(=O)C2(c3ccc4c(c3)OC(F)(F)O4)CC2)nc1-c1cccc(C(=O)O)c1 | inactive |
